Hit rate of the full screen: of about 2,400 compounds, about 750 (31%) were called active. The list shows a part of the results. Values without a mark were called inactive.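 How the source made its calls: active means median signal gain over dofetilide-blocked control wells reaching their mean plus 3 SD, so readout 1 at least 0; inactive means the rest.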
Target: Voltage-gated inwardly rectifying potassium channel KCNH2 (Homo sapiens) (UniProt Q12809)
Experiment: modulators restoring hERG flux under dofetilide – cell-based, thallium flux, duplicate retest, dofetilide IC70, confirmation (AID 1835)
Settings: hERG cell line, FluxOR thallium flux, dofetilide-blocked; at 10 µM; hits give high values

Voltage-gated inwardly rectifying potassium channel KCNH2 (Homo sapiens), sequence (Q12809 whole entry, looked up): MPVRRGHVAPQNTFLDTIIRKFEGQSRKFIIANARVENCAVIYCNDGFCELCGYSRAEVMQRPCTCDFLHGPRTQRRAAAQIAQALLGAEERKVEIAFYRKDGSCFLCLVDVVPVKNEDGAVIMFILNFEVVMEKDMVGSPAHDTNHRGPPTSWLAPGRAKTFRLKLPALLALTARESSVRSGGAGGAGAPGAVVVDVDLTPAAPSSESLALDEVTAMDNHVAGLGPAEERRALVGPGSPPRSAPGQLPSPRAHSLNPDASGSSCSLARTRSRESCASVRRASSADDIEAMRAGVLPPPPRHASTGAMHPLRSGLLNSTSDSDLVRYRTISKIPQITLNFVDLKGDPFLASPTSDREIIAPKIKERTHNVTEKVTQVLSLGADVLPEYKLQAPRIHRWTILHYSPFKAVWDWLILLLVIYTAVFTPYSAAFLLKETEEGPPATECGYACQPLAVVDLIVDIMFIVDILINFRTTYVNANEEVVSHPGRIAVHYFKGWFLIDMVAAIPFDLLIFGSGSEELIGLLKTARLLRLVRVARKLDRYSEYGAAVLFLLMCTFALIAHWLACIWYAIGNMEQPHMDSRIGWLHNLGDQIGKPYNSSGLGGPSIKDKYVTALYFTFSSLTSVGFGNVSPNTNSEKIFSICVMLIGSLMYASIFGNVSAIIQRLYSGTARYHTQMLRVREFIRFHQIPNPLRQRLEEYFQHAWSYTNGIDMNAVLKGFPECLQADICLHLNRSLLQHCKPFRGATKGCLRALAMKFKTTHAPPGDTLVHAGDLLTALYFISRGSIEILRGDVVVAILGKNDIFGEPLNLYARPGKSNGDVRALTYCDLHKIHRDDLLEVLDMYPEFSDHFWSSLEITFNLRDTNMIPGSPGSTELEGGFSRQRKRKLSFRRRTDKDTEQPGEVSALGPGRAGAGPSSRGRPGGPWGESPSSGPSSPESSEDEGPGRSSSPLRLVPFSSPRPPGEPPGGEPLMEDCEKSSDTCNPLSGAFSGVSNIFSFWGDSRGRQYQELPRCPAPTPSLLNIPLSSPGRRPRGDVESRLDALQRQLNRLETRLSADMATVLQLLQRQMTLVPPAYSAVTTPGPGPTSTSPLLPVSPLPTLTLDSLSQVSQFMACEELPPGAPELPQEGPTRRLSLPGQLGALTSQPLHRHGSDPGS

SMILES | activity increase over dofetilide control, less the hit threshold
Nc1cc(=O)[nH]c(SCC(=O)N2CCCCC2)n1 | -10%
CCC(C)c1ccccc1NC(=O)C(C)NCCN(C)C (stereo not given) | -13%
C/C(=N\NC(N)=S)c1cccnc1 | -8%
O=C(NC(=S)Nc1ccccc1N1CCCC1)c1ccccc1Br | -2%
CC(Oc1ccc(Cl)cc1)/C(N)=N/O (stereo not given) | -20%
CCOC(=O)c1sc(NC(=S)NC(=O)c2ccco2)nc1C | 7% (active)
CCOc1ccc(OCC(=O)OCC(=O)N2CCN(C(=O)c3ccco3)CC2)cc1 | -2%
CC(C)c1ccc2c(c1)c(SC(C)(C)C)c(CC(C)(C)C(=O)O)n2Cc1ccc(Cl)cc1 | -9%
CCOC(=O)C(=CNc1cc(C)nn1C(C)(C)C)C(=O)OCC | 2% (active)
Cc1ccc(C2=NN(C(=O)CCCC(=O)O)C(c3ccc4c(c3)OCO4)C2)cc1 (stereo not given) | -23%
O=C(NC(=S)N1CCN(Cc2ccc3c(c2)OCO3)CC1)c1cccc(Br)c1 | 48% (active)
CCCCCC(=O)NNC(=S)NC(=O)c1ccc([N+](=O)[O-])cc1 | -24%
COc1ccc(OC)c(S(=O)(=O)Nc2ccc(O)c3ccccc23)c1 | -4%
CCOC(=O)C1=C(c2ccccc2)NC(=O)NC1c1ccc(OC)c(OC)c1 (stereo not given) | -6%
COCCCN1C(=O)C(=O)/C(=C(/O)c2ccc(S(=O)(=O)N3CCOCC3)cc2)C1c1ccc(F)cc1 (stereo not given) | -5%
Cc1ccc(NC(=O)CN2C(=O)S/C(=C/c3ccc(-c4cc(C(=O)O)ccc4C)o3)C2=O)cc1C | -29%
Cc1oc2ccc(OCc3ccc(Cl)cc3)cc2c1C(=O)O | -7%
Fc1ccccc1N1CCN(c2cnc3ccccc3n2)CC1 | -9%
Cc1nc(NCCc2ccc(S(N)(=O)=O)cc2)c2c(C)c(C)sc2n1 | 2% (active)
Cc1ccccc1C(=O)NNC(=O)c1cccc([N+](=O)[O-])c1 | -31%
COc1ccc(S(=O)(=O)Nc2cccnc2)cc1 | -11%
CCc1nc2sc3c(c2c(=S)[nH]1)CC(C)(C)OC3 | -8%
CC(C)(C)NS(=O)(=O)c1ccc(NC(=O)c2cc(-c3ccccc3)nc3ccccc23)cc1 | -11%
COc1ccc(C(=O)NCC(=O)OCn2nnc3ccccc3c2=O)cc1OC | -24%
CC(Oc1ccc(Br)cc1)c1nc2c3ccccc3nc(=S)n2[nH]1 (stereo not given) | 0%

SMILES | activity increase over dofetilide control, less the hit threshold
CC1CC(C)CN(CCCNC(=O)Cc2c(C(=O)O)[nH]c3ccccc23)C1 (stereo not given) | -14%
COC(=O)CNC(=S)NC(=O)c1ccc(C(C)(C)C)cc1 | -8%
CON/C=N/C(=S)Nc1ncc(C(F)(F)F)cc1Cl | 65% (active)
CCCn1c(O)c(N=NC(=O)c2ccco2)c2ccccc21 | 17% (active)
O=C(NC(=S)Nc1ccccc1N1CCCC1)c1cccs1 | 0%
Cc1ccc(C(=O)n2c(-c3ccccc3)cnc2SCC(=O)Nc2ccc(C)cc2C)cc1 | -8%
CN(C(=O)c1ccc(Cl)c(S(=O)(=O)N2CCOCC2)c1)c1ccccc1C(=O)O | 7% (active)
COC(=O)c1sccc1NS(=O)(=O)c1ccc(F)cc1F | 2% (active)
Cc1ccc(OC(=O)c2sc3ncn(C)c(=O)c3c2C)cc1 | -18%
Cc1ccc(C(=O)NC(=S)N2CCN(c3cc(C)ccc3C)CC2)cc1 | -3%
COc1ccc(NC(=O)CNC(=O)c2cccs2)cc1Cl | -8%
CC(=O)N1C(=O)/C(=C2\SC(=S)N(NC(=O)c3ccc(O)cc3)C2=O)c2ccccc21 | -3%
Cc1ccc(/C=C/C(=O)C2C(=O)c3ccccc3C2=O)cc1 | 42% (active)
O=C(NC(=S)Nc1cccc(Cl)c1N1CCCCC1)c1ccco1 | 52% (active)
O=S(=O)(NCc1ccc(Cl)cc1Cl)c1ccc(N2CCOCC2)nc1 | -25%
O=C(/C=C/c1ccccc1)Nc1ccc(S(=O)(=O)N2CCOCC2)cc1 | -10%
CC(C)C(O)(C#CCN1CCCC1)c1ccccc1 (stereo not given) | -16%
O=C(CCCOc1ccc(Cl)cc1Cl)Nc1ccccc1C(=O)O | 3% (active)
O=C(COC(=O)c1cc(Br)ccc1O)Nc1cccnc1Cl | -14%
Cc1ccc(NC(=O)CCC(=O)OCC(F)(F)C(F)F)cc1 | -23%
Oc1ccc2[nH]cnc2c1CN1CCCCC1 | -18%
CC(=O)c1ccc(S(=O)(=O)NCc2ccc(C(=O)N(C)CC(=O)Nc3cccc(F)c3)cc2)cc1 | 2% (active)
O=C(NC(=S)N(CCc1ccccc1)CCc1ccccc1)c1ccco1 | 53% (active)
COc1cccc(/C=C2/C(=O)NN(c3ccc(C)c(C)c3)C2=O)c1 | -14%
CCN(CC)c1ccc(NC(=S)NC(=O)c2cccs2)cc1 | 8% (active)

SMILES | activity increase over dofetilide control, less the hit threshold
O=C(NCc1ccco1)C1CCN(C(=O)Cc2ccccc2)CC1 | -7%
COc1ccc(CCNC(=O)CSc2ccc3nnc(CCNC(=O)c4ccccc4)n3n2)cc1OC | -13%
Cc1ccc(N/C=C/C(=O)c2cccs2)cc1 | -15%
CCCn1c(SCC(N)=O)nc2c(c1=O)C1(CCCC1)Cc1ccccc1-2 | 2% (active)
Cc1nc2n(n1)CC(O)CS2 (stereo not given) | -14%
CCC1(C)Cc2c(sc3[nH]c(=S)n(Cc4ccccc4)c(=O)c23)CO1 (stereo not given) | 30% (active)
Cc1ccc(NC(=S)N2CCN(c3ccccc3F)CC2)c(C)c1 | -8%
O=C(CCSCCc1ccccn1)Nc1cccc([N+](=O)[O-])c1 | -4%
C/C(=N\Nc1nc(C)c(C)s1)c1ccc([N+](=O)[O-])cc1 | 22% (active)
CC(C)C(=O)Nc1ccc2c(c1)Cc1cc(NC(=O)C(C)C)ccc1-2 | -3%
Cc1cc(S(=O)(=O)N2CCOCC2)ccc1OCC(=O)NCc1ccco1 | -7%
O=C(CSc1nc2cc(Cl)ccc2s1)c1cc2ccccc2o1 | 2% (active)
Cc1cc(S(=O)(=O)NCC(C)C)ccc1OCC(=O)NCc1ccccn1 | -29%
O=C(c1ccc2c(c1)N(Cc1ccccc1F)C(=O)c1ccccc1S2(=O)=O)N1CCCC1 | -10%
O=C(O)c1cc(N/N=C/c2ccc(-c3ccccc3)cc2)ccc1Cl | -16%
CCOC(=O)C1CCN(C(=O)COC(=O)c2nn(C)c(=O)c3ccccc23)CC1 | -23%
c1ccc(OCc2nn3c(Cn4cnc5ccccc54)nnc3s2)cc1 | -10%
N#CCCn1cc(/C=N/NC(=O)c2ccncc2)c(-c2ccc(F)cc2)n1 | -2%
O=C(N/N=C/c1ccc(OC(F)F)cc1)C1=COCCO1 | -8%
COc1ccc2nc(NC(=S)NC(=O)c3ccco3)sc2c1 | 2% (active)
COc1ccc(S(=O)(=O)N(CCc2ccccc2)CC(=O)O)cc1 | -12%
COc1ccc(C(=O)Nc2ccc(-n3nncc3C(C)(C)C)cc2)cc1 | -4%
O=C(CCc1ccccc1)Nc1nccs1 | -12%
S=c1nc(C2CC2)[nH]c2ccccc12 | 34% (active)
O=C1C=C(c2ccccc2)OC(=O)C1C(=O)c1ccccc1 (stereo not given) | -4%

SMILES | activity increase over dofetilide control, less the hit threshold
CC/C(=N\NC(=S)Nc1cccc(C)c1)c1ccccc1 | -1%
CCSc1nc2c(sc3ccccc32)c(=O)n1C(C)C | 25% (active)
COC(=O)C1=NN(C(=O)c2ccc(Cl)cc2)C(O)(c2ccccc2)C1 (stereo not given) | 74% (active)
O=C(Nc1ccccc1C(=O)O)c1cncc(Br)c1 | 12% (active)
COc1cccc(/C=N/n2c(SC)nnc2-c2ccccc2)c1O | -2%
O=C(NC(=S)N1CCCC(C(F)(F)F)C1)c1ccc(F)cc1 (stereo not given) | 19% (active)
COc1ccc(NC(=O)CSCC(=O)Oc2c(OC)cccc2OC)cc1 | -26%
CCn1c(SC(C)C(=O)O)nc2sc3c(c2c1=O)CCC3 (stereo not given) | 7% (active)
O=C(NC(=S)Nc1ccc(N2CCCCC2)cc1)c1ccco1 | 45% (active)
C=CCn1c(N2CCCCCC2)nc2c1c(=O)n(C)c(=O)n2C | -7%
CCOC(=O)C(=CNc1cccc(C)n1)C(=O)OCC | 5% (active)
O=[N+]([O-])c1cccc(/C=C/c2nc(C=Nc3ccccc3)c(O)o2)c1 | -13%
COC(=O)c1c(NC(=S)Nc2ccc(F)cc2[N+](=O)[O-])sc2c1CCCCC2 | 11% (active)
Cc1cc(-c2csc3nc[nH]c(=S)c23)cc(C)c1C | 14% (active)
Cc1cc(C)c2nc(NC(=O)CN3C(=O)NC4(CCCC4)C3=O)sc2c1 | -10%
O=C(CN1CCN(c2ccc(Cl)cc2)CC1)Nc1ccc(F)cc1 | -15%
O=C(NC(=S)Nc1ccccc1Cl)c1ccco1 | 18% (active)
COc1ccc(NC(=O)CN2C(=O)S/C(=C/c3cccn3-c3ccc(C(=O)O)cc3)C2=O)cc1 | 94% (active)
COC(=O)c1ccc(C2C(C#N)=C(N)Oc3cc(O)ccc32)cc1 (stereo not given) | 69% (active)
CC(C)(C)NC(=O)C(=O)NNC(=O)COc1ccccc1 | -4%
Cc1ccc(C(=O)Nc2sc3c(c2C(=O)O)CCCCC3)o1 | -22%
Cc1cc(NC(=O)CSc2nc(C3CC3)nc3sc(C)c(C)c23)no1 | 26% (active)
O=C(NC(=S)Nc1cccc([N+](=O)[O-])c1)c1ccco1 | -16%
CCC(=O)NC(=S)NNC(=O)c1ccccc1[N+](=O)[O-] | -3%
CCC(NS(=O)(=O)c1cn(C)nc1C)c1ccccc1 (stereo not given) | -8%

Source: PubChem BioAssay AID1835 (Johns Hopkins Ion Channel Center, 2009)
